Only some compounds are listed: those with a hit (about 3.4% of all), similar ones and a draw of the others.
Tau ThT inhib: tau fibrillization inhibition (ThT binding); P10636; recombinant tau K18 P301L, heparin-induced fibrillization, ThT fluorescence; Potency, µM (series often up to 57.4 µM), inactives show at the top dose activity, negative = inhibition, actives largely listed as inhibitors; hit rate 2.1% among 270,000; AID 1460; further: nearly all actives have a fitted effect of over 55% in size
Target sequence (P10636 561-689 P618L limits assumed): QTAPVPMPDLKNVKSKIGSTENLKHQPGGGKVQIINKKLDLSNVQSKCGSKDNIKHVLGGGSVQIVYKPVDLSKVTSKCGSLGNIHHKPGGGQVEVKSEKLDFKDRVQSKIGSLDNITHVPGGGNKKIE
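ThT emission at 510 nm, taken 1 hr after adding 30 uM dye, quantifies aggregates formed when 20 uM heparin acts on human tau K18 P301L for 6 hr at 37 C.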
JMJD2E inh: inhibitors of human JMJD2E histone demethylase; B2RXH2; JMJD2E catalytic domain, FDH-coupled NADH fluorescence (FDH is formaldehyde dehydrogenase); Potency, µM (titrated, usually from 57.1 µM), for the others: top-dose activity change, negative = inhibition, actives largely listed as inhibitors; hit rate 1.6% among 230,000; AID 2147; active means well fitted inhibition curve with a large enough effect, not every such curve was filed as active; inconclusive means small, poorly fitted or top-dose-only effect, or another doubt; inactive means no such curve, though single readings can be large or run the other way;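 further: 0% = wells with enzyme and -100% = buffer wells without enzyme; nearly all actives have a fitted effect of over 50% in size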
Tau fluor cs: counter-screen for tau fibril formation inhibitors. tau K18 P301L Alexa594 fluorescence, heparin fibrillization. Potency, µM (highest dose often 57.7 µM), for the others: at the highest dose activity change, negative = decrease. AID 1463. hit rate 0.93% among 280,000; further: nearly all actives have a fitted effect of over 55% in size
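Human tau K18 P301L (15 uM unlabeled, 0.24 uM Alexa 594-labeled) in 100 mM sodium acetate pH 7 with 20 uM heparin, 6 hr at 37 C. ThT 30 uM added, 1 hr ambient; Alexa 594 FP and total fluorescence read at 555/632 nm.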
GoLoco inh red: inhibitors of human Gai1-RGS12 GoLoco interaction (red fluorophore); P63096; Gai1:RGS12 GoLoco peptide FP, rhodamine, 10 min; Potency, µM (titrated, usually from 61.6 µM), without a hit: top-dose activity, negative = inhibition, usual class: inhibitors; hit rate 0.44% among 230,000; AID 880; active means well fitted inhibition curve with a large enough effect, not every such curve was filed as active; inactive means no such curve, though single readings can be large or run the other way; further: nearly all actives have a fitted effect of over 30% in size
Target sequence (P63096 whole entry, looked up): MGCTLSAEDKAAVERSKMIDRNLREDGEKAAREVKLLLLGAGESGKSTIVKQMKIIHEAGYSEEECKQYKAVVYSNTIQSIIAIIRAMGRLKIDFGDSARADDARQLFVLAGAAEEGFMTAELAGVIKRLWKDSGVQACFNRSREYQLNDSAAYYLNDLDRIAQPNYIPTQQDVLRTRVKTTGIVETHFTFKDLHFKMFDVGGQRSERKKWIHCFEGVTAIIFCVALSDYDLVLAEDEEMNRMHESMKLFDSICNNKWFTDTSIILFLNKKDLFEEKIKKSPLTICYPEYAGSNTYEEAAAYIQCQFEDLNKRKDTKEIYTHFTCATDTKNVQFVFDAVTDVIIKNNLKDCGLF
Tau FP inhib: tau fibrillization inhibition (FP) | P10636 | hit rate 0.39% among 280,000 | K18 P301L tau heparin fibrillization, Alexa594 FP, 6 h | Potency, µM (series often up to 57.7 µM), for the others: top-dose activity, negative = inhibition, usual class: inhibitors; further: nearly all actives have a fitted effect of over 55% in size
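FP of Alexa 594-tau after heparin (20 uM) induction. Substrate: human K18 P301L, 15 uM unlabeled, 0.24 uM labeled. Buffer 100 mM sodium acetate pH 7. 6 hr, 37 C.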
* = called active by the depositor; [ ] = remark or other dose. Unless noted, the call rests on the fitted dose curve; in most records, active means well fitted curve in the direction sought with a large enough effect; inconclusive means small, poorly fitted or top-dose-only effect, or another doubt; inactive means no such curve, though single readings can be large; an effect the other way counts as inactive or inconclusive. Unless noted, on the % scale 0 is the no-effect control and ±100 the full control effect; potency means the concentration at half of the fitted maximal effect.

How did Cc1cc(C)cc(OCC(=O)Nc2ccc(-c3nc4ccccc4s3)cc2)c1 do in these assays?
Tau ThT inhib: inconclusive; Tau fluor cs: -11.1%; Tau FP inhib: -9.6%

Results for CC(C)C[C@H]1C(=O)N2CCC[C@@H]2[C@]2(O)O[C@](NC(=O)[C@@H]3C=C4c5cccc6[nH]c(Br)c(c56)C[C@H]4N(C)C3)(C(C)C)C(=O)N12 ?
Tau ThT inhib: inconclusive; JMJD2E inh: inconclusive; Tau fluor cs: inconclusive; GoLoco inh red: 2.7%; Tau FP inhib: 4.0%

What do the screens show for `O=C(O)C[C@H]1OCC=C2CN3CC[C@@]45C6=CC(=O)C(=O)C([N+](=O)[O-])=C6N[C@H]4[C@H]1[C@H]2C[C@@H]35`?
GoLoco inh red: 2.9%[14.2 µM]

Results for COc1ccc(N=C2SCCCN2C)cc1 ?
Tau ThT inhib: -0.7%; JMJD2E inh: -8.7%; Tau fluor cs: 2.8%; GoLoco inh red: 7.94µM*; Tau FP inhib: 0.9%

What do the screens show for `CC(C)N1C(=O)/C(=C/C=C/c2ccco2)C(=O)N(Cc2ccco2)C1=O`?
Tau ThT inhib: 28.2µM*; JMJD2E inh: -28.0%; Tau fluor cs: -29.6%; GoLoco inh red: 173.9%; Tau FP inhib: inconclusive

How did O=C(Nc1ccc(Br)cc1)c1ccc(F)c(S(=O)(=O)N2CCCc3ccccc32)c1 do in these assays?
Tau ThT inhib: -1.1%; Tau fluor cs: 7.08µM*[quencher]; Tau FP inhib: 15.8µM*

Results for CN(C)c1ccc(/C=C2/C(=O)NC(=O)N(Cc3ccco3)C2=O)cc1 ?
Tau ThT inhib: inconclusive; JMJD2E inh: -29.7%; Tau fluor cs: -11.6%; GoLoco inh red: 121.4%; Tau FP inhib: -17.6%

What do the screens show for `COc1ccc(NC(=O)CSc2oc(-c3cccs3)nc2S(=O)(=O)c2ccccc2)c(OC)c1`?
Tau ThT inhib: 2.2%; Tau fluor cs: inconclusive; Tau FP inhib: -6.3%

What do the screens show for `CCOc1ccc2nc(N=Nc3c(O)[nH]c(=O)[nH]c3=O)sc2c1`?
Tau ThT inhib: 4.47µM*; JMJD2E inh: -0.6%; Tau fluor cs: -17.3%; GoLoco inh red: 3.4%; Tau FP inhib: 1.4%

How did COc1cc2c(cc1O)C[C@H]1NCCc3cc4c(c-2c31)OCO4 do in these assays?
Tau ThT inhib: 14.1µM*; JMJD2E inh: inconclusive; Tau fluor cs: inconclusive; GoLoco inh red: 5.7%; Tau FP inhib: -3.7%

What do the screens show for `COC(=O)C1=Nc2ccccc2/C1=C\c1c(O)n(-c2ccc(OC)cc2)c(=O)[nH]c1=O`?
Tau ThT inhib: inconclusive; JMJD2E inh: 17.8µM*; Tau fluor cs: inconclusive; GoLoco inh red: 67.0%; Tau FP inhib: inconclusive

What do the screens show for `CCN(CC)c1ccc(N=Cc2c(O)n(-c3ccccc3)c(=O)[nH]c2=O)cc1`?
JMJD2E inh: 7.94µM*; Tau fluor cs: inconclusive; GoLoco inh red: 76.5%; Tau FP inhib: -13.5%

What do the screens show for `CCOc1cccc(OCC)c2c(C)[n+](CC3CCCO3)c(C)c1-2` (centres undefined)?
Tau ThT inhib: 20µM*; JMJD2E inh: inconclusive; Tau fluor cs: inconclusive; GoLoco inh red: 1.9%; Tau FP inhib: inconclusive

How did CC[n+]1c(/C=C/C=C/c2ccc(N(C)C)cc2)sc2ccccc21 do in these assays?
Tau ThT inhib: 1.12µM*; JMJD2E inh: -2.9%; Tau fluor cs: 10µM*[quencher]; GoLoco inh red: 263.5%; Tau FP inhib: 6.31µM*

How did CCN(CC)c1ccc(N=Cc2c(O)n(-c3ccccc3C)c(=O)[nH]c2=O)cc1 do in these assays?
Tau ThT inhib: 20µM*; JMJD2E inh: -25.0%; Tau fluor cs: -30.0%; GoLoco inh red: 8.1%; Tau FP inhib: 0.3%

How did COc1ccccc1N1C(=O)NC(=O)/C(=C/c2ccc([N+](=O)[O-])s2)C1=O do in these assays?
JMJD2E inh: inconclusive; Tau fluor cs: inconclusive; GoLoco inh red: 41.0%; Tau FP inhib: 31.6µM*

What do the screens show for `CCC1(C)CC(C(N)=S)CCO1` (centres undefined)?
Tau ThT inhib: 12.6µM*; JMJD2E inh: inconclusive; Tau fluor cs: -13.6%; GoLoco inh red: -16.9%; Tau FP inhib: inconclusive

Results for O=C1NC(=O)C2(Cc3ccccc3N3CCCC32)C(=O)N1c1ccc(Cl)cc1 (centres undefined) ?
Tau ThT inhib: inconclusive; JMJD2E inh: 25.1µM*; Tau fluor cs: -6.0%; GoLoco inh red: 9.1%; Tau FP inhib: inconclusive

How did C=CCN1C(=O)/C(=C/c2ccc(N3CCOCC3)o2)C(=O)NC1=S do in these assays?
Tau ThT inhib: 0.1%; JMJD2E inh: -4.4%; Tau fluor cs: 2.8%; GoLoco inh red: 15.7%; Tau FP inhib: -1.0%

Results for COc1ccc(N2C(=O)NC(=O)/C(=C/c3ccc([N+](=O)[O-])s3)C2=O)cc1 ?
JMJD2E inh: 20µM*; Tau fluor cs: inconclusive; GoLoco inh red: 178.9%; Tau FP inhib: 31.6µM*

How did CC(=O)C1=C(O)[C@@H]2[C@@H]3c4c[nH]c5cccc(c45)C[C@@H]3C(C)(C)N2C1=O do in these assays?
Tau ThT inhib: -14.4%; JMJD2E inh: 12.6µM*; Tau fluor cs: -8.9%; GoLoco inh red: 8.2%; Tau FP inhib: -7.7%

Results for O=C1NC(=O)N(c2ccccc2)C(=O)/C1=C/c1ccc(Sc2ccccc2)o1 ?
Tau ThT inhib: inconclusive; JMJD2E inh: inconclusive; Tau fluor cs: -9.0%; GoLoco inh red: 45.9%; Tau FP inhib: -5.7%

What do the screens show for `Nc1c(C(=O)Nc2ccc(Cl)c(C(F)(F)F)c2)sc2nc3c(cc12)N1CCC3CC1`?
Tau ThT inhib: inconclusive; Tau fluor cs: 5.01µM*[quencher]; Tau FP inhib: inconclusive

How did COc1cc2c(c(OC)c1OC)-c1ccc(O)c(=O)cc1[C@H](N)CC2 do in these assays?
JMJD2E inh: 7.94µM*; GoLoco inh red: 4.2%[21.6 µM]

How did O=C(O)CSCC(=O)O do in these assays?
GoLoco inh red: 7.5%[14.2 µM]

Results for COc1ccc(-c2nc3ccccc3c(=O)o2)cc1 ?
Tau ThT inhib: inconclusive; JMJD2E inh: 25.1µM*; Tau fluor cs: -14.7%; GoLoco inh red: 8.3%; Tau FP inhib: 1.0%

Results for CCC(Cl)[N+](=O)[O-] (centres undefined) ?
GoLoco inh red: 1.4%

How did COc1ccc(-c2nnc3n2N(C(C)=O)C(c2ccc(Cl)c(Cl)c2)=C(C(C)=O)S3)cc1 do in these assays?
Tau ThT inhib: inconclusive; Tau fluor cs: -24.7%; Tau FP inhib: -10.4%

What do the screens show for `CN1C(=O)C(=Cc2ccccc2OCCOc2ccc([N+](=O)[O-])cc2)C(=O)N(C)C1=O`?
Tau ThT inhib: 10µM*; JMJD2E inh: -1.8%; Tau fluor cs: inconclusive; GoLoco inh red: -24.8%; Tau FP inhib: inconclusive

Results for Cc1ccc(Cl)cc1NC(=O)Cn1c(=O)oc2cc(S(=O)(=O)N3CCCCCC3)ccc21 ?
Tau ThT inhib: 16.9%; Tau fluor cs: -3.3%; Tau FP inhib: inconclusive
